This is an account of results in PubChem BioAssay AID463213 (Sanford-Burnham Center for Chemical Genomics, 2010).

Each structure is given as a SMILES string. Out of some 7,400 compounds screened, about 4,100 (55%) were called active. So high a share suggests a set chosen from earlier hits. Only a sample is shown. Values without a mark were called inactive.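 How the source made its calls: active means inhibition of yeast growth at or above a set limit in either of two repeat tests at 20 µM; inactive means the rest.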

Usually inhibition stands for the change of the read-out against control, counted positive when it falls.

The test in a line: tim10-1 ts yeast growth inhibition, retested – single concentration, luminescence, S. cerevisiae, confirmation (AID 463213).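 Further: tim10-1 mutant grown at permissive 25 °C to find synthetic lethal compounds; 0% = DMSO yeast wells and 100% = medium wells without yeast.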 The note with it: S. cerevisiae tim10-1 ts strain growth, BacTiter-Glo, 24 h; at 20 µM; stronger effect = higher value.
As to `S=c1[nH]nc(-c2cccnc2)n1/N=C/C(Cl)=C\c1ccccc1`, the inhibition was 33.9% (active).
As for `COc1ccc2nc(N3CCN(C(=O)c4ccc([N+](=O)[O-])o4)CC3)sc2c1`, the inhibition was -0.8%.
Then `Cc1ccc(OS(=O)Nc2cccc3nccnc23)cc1` (stereo unspecified), with 25.4%; and `Cc1ccccc1NCC(=O)N/N=C\c1ccc([N+](=O)[O-])s1`, with 44.2% (active); and `S=C(NCc1ccc(Cl)cc1)NC12CC3CC(CC(C3)C1)C2`, with 3.55%.
As for `COCCNC(=O)/C(C#N)=C/c1cccc(OCc2ccccc2)c1`, the inhibition was 70.2% (active).
Take `Cc1ccccc1CC1(CO)CCCN(C(=O)c2cc(-c3ccccc3)no2)C1` (stereo unspecified): the inhibition was 21.1%.
Regarding `CCc1nn(CCCC(=O)Nc2ccc(C)cc2C)c(=O)c2cc3occc3n12`, the inhibition was -8.95%.
On to `CCOC(=O)CSc1nc2c(c(=O)n(Cc3ccccc3Cl)c(=O)n2C)n1C`, for which the inhibition was 31.1%.
As to `CCCCC(O)(CCCC)C(=O)NN(C(=O)CCl)c1ccccc1`, the inhibition is 36.3% (active).
Regarding `O=C(CC(O)(C(F)(F)F)C(F)(F)F)Nc1ccc(Cl)c(Cl)c1`, the inhibition was 88.2% (active).
In the case of `COc1ccccc1CSc1ncc(-c2ccc([N+](=O)[O-])cc2)[nH]1`, the inhibition was 27.1%.
Then `C=CS(=O)c1sc(Cl)c(N2CCOCC2)c1[N+](=O)[O-]` (stereo unspecified), with 83.8% (active).
Then `CCOC(=O)c1c(CN2CCOCC2)n(-c2ccccc2)c2ccc(O)cc12`, with 22.6%; and `CCOC(=O)c1c(-c2ccccc2)oc2ccc(OCC(=O)NN)cc12`, with 15.6%; and `COc1ccc(Oc2cn[nH]c2-c2ccc(OC)cc2O)cc1`, with 39.3% (active).
Regarding `COc1ccc(/C=C2/SC(=O)N(CCCCCC(=O)Nc3ccccc3C(=O)O)C2=S)cc1`, the inhibition is 4.8%.
As for `CCc1ccc(C(=O)NC(=S)Nc2ccccc2N2CCOCC2)cc1`, the inhibition is 17.1%.
As for `CSC(=S)N/N=C/c1c[nH]c2ccccc12`, the inhibition was 41.7% (active).
Regarding `O=C(/C=C/c1ccccc1)c1ccccc1O`, the inhibition was 56.2% (active).
Turning to `CCc1ccc(-c2cc(C(=O)NCc3ccco3)c3ccccc3n2)s1`, the inhibition is 32.3% (active).
For the compound `COc1ccc(OC)c(-c2c(=O)n(OCc3ccccc3Br)c3ccccc3[n+]2[O-])c1`, the inhibition was 24.3%.
On to `Nc1cc(OC(=O)c2ccccc2Br)nn1S(=O)(=O)c1ccccc1`, for which the inhibition is 33.8% (active).
Turning to `O=C(/C=C/Sc1ncn[nH]1)c1ccc(Cl)cc1`, the inhibition is 69.7% (active).
Then `Cc1ccc(NC(=O)CCOc2ccccc2)cc1S(=O)(=O)Nc1ccccc1Cl`, with 29.1%; and `O=C(/C=C/c1ccc(Cl)cc1Cl)NCc1ccco1`, with 34.4% (active); and `CC(NC(=S)Nc1ccccc1)C1COc2ccccc2O1` (stereo unspecified), with 37.4% (active).
On to `CCn1c(/C=C/c2ccc([N+](=O)[O-])o2)nc2ccccc2c1=O`, for which the inhibition was 45.9% (active).
For `C#CCN1C(=O)C(O)(CC(=O)c2cc(OC)ccc2OC)c2ccccc21` (stereo unspecified) the value was 30.6%; for `CC1=C/C(=N\OS(=O)(=O)c2ccccc2)C=CC1=O`, 60.8% (active); for `CN(C(=O)CC(NC(=O)c1ccccc1)(c1ccccc1)c1ccccc1)c1ccccc1`, 31.1% (active).
Then `O=C(/C=C/c1cccs1)c1cc(Cl)ccc1OC(=O)N1CCOCC1`, with 48.5% (active); and `Cc1ccc(-c2csc(-c3c[nH]c4ccccc34)n2)cc1`, with 50.9% (active).
In the case of `CCOc1cc(-c2conc2N)cc(OCC)c1OCC`, the inhibition was 20.5%.
Consider `OC(CNCC1CCCO1)Cn1c2ccc(Br)cc2c2cc(Br)ccc21` (stereo unspecified), for which the inhibition was 3.65%.
As for `Cc1ccc2nc(N(CCN(C)C)C(=O)C3=COCCO3)sc2c1`, the inhibition was 35.6% (active).
With `N#C/C(=C\c1cccnc1)C(=O)Nc1ccc(SC(F)F)cc1`, the inhibition was 17.2%.
Consider `Cc1[nH]n(C(N)=S)c(=O)c1N=Nc1ccc(Cl)cc1Cl`, for which the inhibition is 61.3% (active).
Take `CC(=O)Cc1nsc(NC(=O)c2csc3c2CCCC3)n1`: the inhibition was 29.6%.
With `Cc1ccccc1Nc1nnc(SCC(=O)c2cc3ccccc3o2)s1`, the inhibition was 33.8% (active).
For the compound `N/C(Cc1ccc([N+](=O)[O-])cc1)=N\OC(=O)COc1ccc2ccccc2c1`, the inhibition is 74.3% (active).
Then `COc1ccc2nc(Nc3nc4cc5c(cc4s3)OCCO5)sc2c1`, with 1.5%.
With `COC(=O)c1ccc(NC(=O)c2ccccc2NS(=O)(=O)c2ccccc2)cc1`, the inhibition is 19.4%.
As for `COc1cc([N+](=O)[O-])ccc1NC(=O)COC(=O)CCOc1ccc(C)cc1`, the inhibition was 63.3% (active).
Turning to `N#Cc1ccc(CSc2nnc(-c3ccccn3)n2-c2ccc(Cl)cc2)cc1`, the inhibition was 30.9%.
For `CCOC(=O)c1ccc(NC(=O)c2nc[nH]c2C(=O)NCc2ccccc2)cc1` the value was 41.4% (active); for `CCN1/C(=C\c2ccc3ccccc3[n+]2CC)Sc2cc(C)ccc21`, 59% (active); for `Cc1ccc(C(=O)/C=C/c2c(C)nn(-c3ccccc3)c2Cl)cc1`, 38% (active).
With `CCOC(=O)Cc1csc(NC(=O)CSc2ccc(Br)cc2)n1`, the inhibition is 31.3% (active).
As to `CCn1nc(C)c(NC(=O)/C=C/c2ccc(OC)c(COc3ccc(Br)cc3)c2)c1C`, the inhibition is 19.9%.
Turning to `CCOC(=O)N1CCC(N2Cc3cccc(C(=O)Nc4c(C)cccc4CC)c3C2=O)CC1`, the inhibition is 16.6%.
As to `Fc1ccc(/C=N/Nc2nc(-c3cccnc3)nc3ccccc23)cc1`, the inhibition is 33.9% (active).
As to `CCOc1ccccc1/C=c1\sc2nc(-c3ccco3)nn2c1=O`, the inhibition was 49.4% (active).
In the case of `Oc1c(C(c2ccccn2)N2CCOCC2)ccc2cccnc12` (stereo unspecified), the inhibition is 16.2%.
On to `CCn1nccc1C(=O)Nc1ccc(Cl)c(Cl)c1`, for which the inhibition is 37.8% (active).
As to `C/C(=N\NC(=O)CNc1cccc2ccccc12)c1ccc(Br)s1`, the inhibition is 26.1%.
As to `Cc1ccc(S/C(=N\S(=O)(=O)c2ccc(Cl)cc2)c2ccccc2)cc1`, the inhibition was 35.6% (active).
Then `Cc1ccc2c(N)c(C(=O)c3ccccc3)sc2n1`, with 29.6%; and `O=C1OC(/C=C/c2ccccc2)=NC/1=C/c1ccco1`, with 3%.
For `O=C(c1cccs1)N(C(=O)c1cccs1)c1ccccn1`, the inhibition was 20.9%.
Then `O=C(ON=C1CCN(S(=O)(=O)c2ccccc2)CC1)c1ccc(Cl)cc1`, with 61% (active); and `Clc1ccc(C2CC(c3cccs3)n3ncnc3N2)cc1Cl` (stereo unspecified), with 18%.
In the case of `CN(c1ccccc1)S(=O)(=O)c1ccc(NC(=O)COc2ccccc2)cc1`, the inhibition is 34.2% (active).
Take `Cc1ccc(S(=O)(=O)NC(C(=O)N2CCOCCOCCOCCOCC2)c2ccccc2)cc1` (stereo unspecified): the inhibition is 0.85%.
For `COc1ccc(OC)c2sc(NC(=O)C3COc4ccccc4O3)nc12` (stereo unspecified) the value was 23.6%.
Then `O=C(Nc1nnc(-c2ccccc2)o1)c1cc(-c2cccs2)nc2ccccc12`, with 13.9%; and `O=C1NC(Nc2nc3ccccc3s2)(C(F)(F)F)C(=O)N1C1CCCCC1` (stereo unspecified), with 35.5% (active).
Consider `CCOc1ccc2nc(N3CCCN(C(=O)Nc4ccccc4C)CC3)c(C#N)cc2c1`, for which the inhibition is 26.7%.
For `COc1ccc(C(=O)Nc2ccccc2C(=O)N/N=C/c2ccccc2OC)cc1` the value was 56.6% (active); for `CCc1cccc(CC)c1NC(=S)NCc1ccc2[nH]c(C)cc2c1`, 35.8% (active); for `Fc1ccc(N2CCN(Cc3cnc(Oc4ccc(Br)cc4)s3)CC2)cc1`, 28.4%.
Then `N/C(=N\OC(=O)CC1CCCCC1)c1ccccc1`, with 47.9% (active).
Regarding `CC(=O)Oc1ccc2c(c1)C(=O)c1ccccc1C2=O`, the inhibition is 31.1% (active).
For `Cc1ccc(N2C(=O)C(Cc3ccccc3)NC2=S)cc1` (stereo unspecified) the value was 16.7%; for `O=C1/C(=C\c2ccccc2Cl)SC(=S)N1CCC(=O)N1CCCc2ccccc21`, 27.6%.
Then `COc1ccc(/C=C(\C#N)C(=O)ONC2=NCCCCC2)cc1`, with 66.8% (active); and `COc1ccccc1N1CCN(C(=O)c2cc(=O)c3cc(C)cc(C)c3o2)CC1`, with 24.9%; and `O=[N+]([O-])c1ccc2oc(-c3cccc(O)c3)nc2c1`, with 49.8% (active).
With `C=CCNC(=S)N1CCN(CCN=Cc2c(C)[nH]n(-c3ccc([N+](=O)[O-])cc3)c2=O)CC1`, the inhibition is 27.4%.
Then `CCc1nc(C)cn1S(=O)(=O)c1cc([N+](=O)[O-])ccc1Cl`, with 47.8% (active); and `Brc1ccc(C2=CC(c3ccco3)n3ncnc3N2)cc1` (stereo unspecified), with 18.9%.
As to `O=C(CSc1cccc2cccnc12)N/N=C/c1cccnc1`, the inhibition was 36% (active).
For `CN(C)C(=O)c1ccc2c(c1)C1C3CCC(C3)C1C(c1ccccc1)N2` (stereo unspecified) the value was 25.9%; for `Cc1cc(C)n(-c2nc(SCC(=O)N3CCCC3)c3c4c(sc3n2)CCCC4)n1`, 40.1% (active).
As for `COc1ccccc1C(=O)NC(=S)Nc1ccccc1N1CCCCC1`, the inhibition was 19.4%.
As to `CC(=NCc1ccc2c(c1)OCO2)C1=C(O)c2ccccc2C1=O`, the inhibition was 40.3% (active).
Consider `CC(C)CC(=O)NC(=S)Nc1ccc(F)cc1F`, for which the inhibition is 24.9%.
On to `COc1cc(NS(=O)(=O)c2ccc3ccccc3c2)c2ncccc2c1`, for which the inhibition was 27.8%.
Regarding `O=C(Cc1ncc(C(F)(F)F)cc1Cl)Nc1cccc(Br)c1`, the inhibition was 30.4%.
Consider `O=C(/C=C/c1ccc(Cl)c([N+](=O)[O-])c1)c1cccnc1`, for which the inhibition is 62% (active).
Then `CCn1c(COc2c(C)cccc2C)nnc1SCc1nc2ccccc2c(=O)[nH]1`, with 20.1%.
For `O=C(NCc1ccco1)c1cccn2c(=O)c3c4c(sc3nc12)CCCC4`, the inhibition is 42.4% (active).
As for `CCOC(=O)C1=C(C)N=c2s/c(=C\C(=O)OC)c(=O)n2C1c1ccc(OC)cc1` (stereo unspecified), the inhibition is 24.7%.
Take `CC(C)CCNC(=O)c1ccc2c(Cl)c3c(nc2c1)CCC3`: the inhibition is 35% (active).
Regarding `COc1ccc(/C(C)=N/NC(=O)c2ccc3nc[nH]c3c2)cc1`, the inhibition was -11.2%.
For the compound `COc1ccc(/C=C/C2=CC(C)(C)NC(=S)N2)c(OC)c1`, the inhibition is 20.4%.
